# Assay results taken from PubChem BioAssay (NCATS).
# Values joined by “and” are separate entries in the source; they are usually repeats but may differ in a detail not shown here. Equal values may be shown once. Records with an inconclusive call do not appear. Active and inactive are the calls of the source. Calls come from the whole dose curve; as a rule, active = well fitted cell-killing curve with a large enough effect; inconclusive = small, poorly fitted or top-dose-only effect, or effect the other way; inactive = flat fitted curve, though single readings scatter.
# Experiment: qHTS assay for cell viability of HEK293 cells (AID 743288); note: nearly all actives have a fitted effect of over 50% in size
# Details: ATP luminescence (CellTiter-Glo), 18 h; max response: stronger effect = lower value
# Excerpt: National Center for Advancing Translational Sciences [NCATS]
# NIH Chemical Genomics Center [NCGC]
# U.S. Environmental Protection Agency [EPA]
# National Institutes of Environmental Health Sciences [NIEHS]
# National Toxicology Program [NTP]
# U.S. Food and Drug Administration [FDA]
# The CellTiter-Glo Luminescent Cell Viability Assay (Promega, Madison, WI) is a homogeneous method to determine the number of viable cells in culture based on quantitation of the ATP present, which signals the presence of metabolically active cells. This cell viability assay was used to screen environmental chemicals in the Hek293 cell line.
# Tox21 Assay Protocol Summary:
# Cell viability after compound treatment was measured using a luciferase-coupled ATP quantitation assay (CellTiter-Glo viability assay, Promega, Madison, WI) in parental HEK293 cells. Total intracellular ATP content corresponds to the number of metabolically competent cells after compound treatment. The cells were dispensed at 2,000 cells/5 uL/well in 1,536-well white/solid bottom assay plates using a Flying Reagent Dispenser (Aurora Discovery, San Diego, CA). The cells were incubated a minimum of 5 h at 37 C, followed by the addition of 23 nL of compounds dissolved in DMSO, positive controls or DMSO only using a pintool work station (Kalypsys, San Diego, CA). The assay plates were incubated for 18 h at 37 C, followed by the addition of 5 uL/well of CellTiter-Glo reagent. After 30 min incubation at room temperature, the luminescence intensity of the plates was measured using a ViewLux plate reader (PerkinElmer, Shelton, CT).
# % is set by controls: 0 for no effect and ±100 for the full control effect; potency is the fitted concentration of half-maximal effect.
SMILES,max response,Potency
[O-][N+](=Nc1ccccc1)c1ccccc1,-0.626% (inactive),
CC(C)[C@@H]1CC[C@@H](C)C[C@H]1O,-12.7% (inactive),
CC[C@H]1OC(=O)[C@H](C)[C@@H](O[C@H]2C[C@@](C)(OC)[C@@H](O)[C@H](C)O2)[C@H](C)[C@@H](O[C@@H]2O[C@H](C)C[C@H](N(C)C)[C@H]2O)[C@](C)(O)C[C@@H](C)CN(C)[C@H](C)[C@@H](O)[C@]1(C)O,-7.47% (inactive),
C[C@H]1O[C@@H](O[C@H]2[C@@H](O)C[C@H](O[C@H]3[C@@H](O)C[C@H](O[C@H]4CC[C@@]5(C)[C@H](CC[C@@H]6[C@@H]5C[C@@H](O)[C@]5(C)[C@@H](C7=CC(=O)OC7)CC[C@]65O)C4)O[C@@H]3C)O[C@@H]2C)C[C@H](O)[C@@H]1O,,126 nM (active) and 50.1 nM (active)
CCOC(C)OCC,7.3% (inactive),
C[Si](C)(C)O[Si](C)(C)C,-0.467% (inactive),
ClC(Cl)Cl,-2% (inactive),
Nc1ncnc2c1ncn2[C@H]1CC[C@@H](CO)O1,-8.27% (inactive) and 0.717% (inactive),
OB(O)O,-3.91% (inactive) and 5.45% (inactive),
Nc1ccc(N=Nc2ccccc2)c(N)n1,-23.5% (inactive) and -25.3% (inactive),
O.O.O.O.O.O.O.O=S(=O)([O-])[O-].[Co+2],1.41% (inactive),
CC/C=C\C/C=C\C/C=C\CCCCCCCC(=O)O,-4.87% (inactive),
NCCN,-4.96% (inactive),
Cc1ncc[nH]1,-10.6% (inactive),
OCl,-19.9% (inactive),
CCCCO,11.1% (inactive) and -7.83% (inactive),
CC(C)CCCCCCc1ccc(O)cc1,-15.7% (inactive),
COC(=O)c1ccccc1O,-4.62% (inactive) and -2.27% (inactive),
C=CC(C)(O)CC/C=C(\C)CCC=C(C)C (stereo not given),-7.81% (inactive),
C=C(C)C1CC=C(C)CC1 (stereo not given),-3.42% (inactive) and -10.2% (inactive),

SMILES,max response,Potency
CC1=CC(=O)NS(=O)(=O)O1,-5.77% (inactive) and -0.759% (inactive),
c1ccc2ccccc2c1,-14.2% (inactive) and 4.14% (inactive),
CCCCC(CC)COS(=O)(=O)O (stereo not given),8.79% (inactive),
C[C@H](CCC(=O)O)[C@H]1CC[C@H]2[C@@H]3[C@H](O)C[C@@H]4C[C@H](O)CC[C@]4(C)[C@H]3C[C@H](O)[C@]12C,-4.94% (inactive),
NCCO/C=C/[C@H](N)C(=O)O,-5.56% (inactive),
CCCCCCCCCCCCCCCCCC(=O)OC[C@@H](O)[C@H]1OC[C@H](O)[C@H]1O,-11.8% (inactive),
Cc1ccc(S(=O)(=O)O)cc1C,0.0836% (inactive),
C[C@H](CCC(=O)O)[C@H]1CC[C@H]2[C@@H]3CC[C@@H]4C[C@H](O)CC[C@]4(C)[C@H]3C[C@H](O)[C@]12C,3.72% (inactive),
Nc1nccs1,-5.55% (inactive),
CC(C)CCC[C@@H](C)[C@H]1CC[C@H]2[C@@H]3CC=C4C[C@@H](O)CC[C@]4(C)[C@H]3CC[C@]12C,-8.56% (inactive),
CO,1.36% (inactive),
OCC(O)CO,1.91% (inactive) and -2.54% (inactive),
Oc1ccc(/C=C/c2cc(O)cc(O)c2)cc1,-22.7% (inactive) and -15% (inactive),
OC[C@H]1O[C@@H]2O[C@H]3[C@H](O)[C@@H](O)[C@@H](O[C@H]4[C@H](O)[C@@H](O)[C@@H](O[C@H]5[C@H](O)[C@@H](O)[C@@H](O[C@H]6[C@H](O)[C@@H](O)[C@@H](O[C@H]7[C@H](O)[C@@H](O)[C@@H](O[C@H]1[C@H](O)[C@H]2O)O[C@@H]7CO)O[C@@H]6CO)O[C@@H]5CO)O[C@@H]4CO)O[C@@H]3CO,-12.8% (inactive) and 1.56% (inactive),
Cc1ccc(S(=O)(=O)NCl)cc1,-7.16% (inactive),
OCc1ccccc1,7.92% (inactive),
CO[C@@H]1[C@H](OC(=O)/C=C/C=C/C=C/C=C/C(=O)O)CC[C@]2(CO2)[C@H]1[C@@]1(C)O[C@@H]1CC=C(C)C,-10.5% (inactive),
CC(C)O,-16.4% (inactive),
CC1=CCC2CC1C2(C)C (stereo not given),-5.13% (inactive),
O=C(OCc1ccccc1)c1ccc(O)cc1,-7.01% (inactive),
